# Assay results published in PubChem BioAssay (NCATS).
# Records with an inconclusive call do not appear. Entries that show only a call come without a potency. Values without a mark were called inactive. Active and inactive are the calls of the source. Calls follow the shape of the dose curve; as a rule, active = well fitted curve in the direction sought with a large enough effect; inconclusive = small, poorly fitted or top-dose-only effect, or another doubt; inactive = no such curve, though single readings can be large; an effect the other way counts as inactive or inconclusive.
# Experiments:
# [1] = qHTS of pediatric cancer cell lines to identify multiple opportunities for drug repurposing: Primary screen for Saos-2 cells (AID 1347097); also: nearly all actives have a fitted effect of over 40% in size; also: potency is read from the fitted curve at half-maximal effect
# In short: (§1)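 ATP-based luminescence (CellTiter-Glo) quantifies viability after a 48-hour exposure. Compounds are dosed across 8 or 11 final concentrations; DMSO and 2.3 µM bortezomib serve as controls.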
# [2] = qHTS of pediatric cancer cell lines to identify multiple opportunities for drug repurposing: Primary screen for SK-N-SH cells (AID 1347098); also: nearly all actives have a fitted effect of over 65% in size; also: potency is read from the fitted curve at half-maximal effect;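 as to activity change, negative = cytotoxic: DMSO served as neutral control and bortezomib at 2.3 µM as positive control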
# In short: (§2)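 Cells (500-1,000/well) rested 5 h, then received compounds for 48 h; metabolically active cells were measured by CellTiter-Glo luminescence. Final concentrations spanned up to 46 µM (MIPE, 11-point) or 0.59 nM-46 µM (NPC, 8-point) in primary screens, 11-point in follow-ups.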
# [3] = qHTS of pediatric cancer cell lines to identify multiple opportunities for drug repurposing: Primary screen for NB1643 cells (AID 1347099); also: nearly all actives have a fitted effect of over 50% in size; also: potency is read from the fitted curve at half-maximal effect
# In short: as §1
# [4] = qHTS of pediatric cancer cell lines to identify multiple opportunities for drug repurposing: Primary screen for LAN-5 cells (AID 1347100); also: potency is read from the fitted curve at half-maximal effect
# In short: (§3)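 Cells (500-1,000/well) in growth media were settled 5 h at 37 degrees C, then given compounds for 48 h. Viability was read as CellTiter-Glo luminescence. Primary runs used MIPE at 11 points (0.78 nM-46 µM) and NPC at 8 points (0.59 nM-46 µM); follow-ups used 11 points.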
# [5] = qHTS of pediatric cancer cell lines to identify multiple opportunities for drug repurposing: Primary screen for BT-12 cells (AID 1347101); also: nearly all actives have a fitted effect of over 25% in size; also: potency is read from the fitted curve at half-maximal effect
# In short: as §2
# [6] = qHTS of pediatric cancer cell lines to identify multiple opportunities for drug repurposing: Primary screen for Rh18 cells (AID 1347102); also: nearly all actives have a fitted effect of over 65% in size; also: potency is read from the fitted curve at half-maximal effect
# In short: as §3
# [7] = qHTS of pediatric cancer cell lines to identify multiple opportunities for drug repurposing: Primary screen for RD cells (AID 1347104); also: nearly all actives have a fitted effect of over 55% in size; also: potency is read from the fitted curve at half-maximal effect
# In short: as §1
# [8] = qHTS of pediatric cancer cell lines to identify multiple opportunities for drug repurposing: Primary screen for control Hh wild type fibroblast cells (AID 1347106);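 also: series mostly up to about 46 µM; a drop in luminescence marks cytotoxicity and a rise apparent proliferation; nearly all actives have a fitted effect of over 55% in size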
# In short: as §3
# [9] = qHTS of pediatric cancer cell lines to identify multiple opportunities for drug repurposing: Primary screen for Rh30 cells (AID 1347107); also: nearly all actives have a fitted effect of over 75% in size; also: potency is read from the fitted curve at half-maximal effect; as to activity change, negative = cytotoxic: series mostly up to about 46 µM
# In short: as §3
# [10] = qHTS of pediatric cancer cell lines to identify multiple opportunities for drug repurposing: Primary screen for MG 63 (6-TG R) cells (AID 1347105); also: nearly all actives have a fitted effect of over 50% in size; also: potency is read from the fitted curve at half-maximal effect
# In short: as §1
# [11] = qHTS of pediatric cancer cell lines to identify multiple opportunities for drug repurposing: Primary screen for Rh41 cells (AID 1347108); also: nearly all actives have a fitted effect of over 70% in size; also: potency is read from the fitted curve at half-maximal effect;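 as to activity change, negative = cytotoxic: series mostly up to about 46 µM; luminescence drop marks cytotoxic hits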
# In short: as §1
# [12] = qHTS of pediatric cancer cell lines to identify multiple opportunities for drug repurposing: Primary screen for OHS-50 cells (AID 1347103); also: nearly all actives have a fitted effect of over 40% in size; also: potency is read from the fitted curve at half-maximal effect
# In short: as §2
# [13] = qHTS of pediatric cancer cell lines to identify multiple opportunities for drug repurposing: Confirmatory screen for NB1643 cells (AID 1347109); also: potency is read from the fitted curve at half-maximal effect; nearly all actives have a fitted effect of over 45% in size
# In short: as §3
# [14] = qHTS of pediatric cancer cell lines to identify multiple opportunities for drug repurposing: Confirmatory screen for A673 cells (AID 1347110);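 also: potency is read from the fitted curve at half-maximal effect; cells exposed to compound for 48 h before the viability read; nearly all actives have a fitted effect of over 65% in size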
# In short: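 qHTS titration format: primary MIPE 0.78 nM-46 µM (11 pts), NPC 0.59 nM-46 µM; confirmation 11 pts. 48 h, CTG luminescence.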
# [15] = qHTS of pediatric cancer cell lines to identify multiple opportunities for drug repurposing: Confirmatory screen for SK-N-MC cells (AID 1347111);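 also: potency is read from the fitted curve at half-maximal effect; cells exposed to compound for 48 h before the readout; nearly all actives have a fitted effect of over 70% in size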
# In short: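 Metabolically active cells were quantified by ATP-dependent luminescence (CellTiter-Glo, 15 min at room temperature) following 48 h treatment. Cells had been plated at 500-1,000 per well and settled for 5 h beforehand.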
# [16] = qHTS of pediatric cancer cell lines to identify multiple opportunities for drug repurposing: Confirmatory screen for BT-12 cells (AID 1347112); also: potency is read from the fitted curve at half-maximal effect; nearly all actives have a fitted effect of over 55% in size
# In short: as §3
# [17] = qHTS of pediatric cancer cell lines to identify multiple opportunities for drug repurposing: Confirmatory screen for LAN-5 cells (AID 1347113); also: potency is read from the fitted curve at half-maximal effect; nearly all actives have a fitted effect of over 65% in size
# In short: as §3
# [18] = qHTS of pediatric cancer cell lines to identify multiple opportunities for drug repurposing: Confirmatory screen for NB-EBc1 cells (AID 1347115);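 also: potency is read from the fitted curve at half-maximal effect; cells exposed to compound for 48 h before the viability read; nearly all actives have a fitted effect of over 45% in size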
# In short: as §3
# [19] = qHTS of pediatric cancer cell lines to identify multiple opportunities for drug repurposing: Confirmatory screen for SJ-GBM2 cells (AID 1347116); also: potency is read from the fitted curve at half-maximal effect; nearly all actives have a fitted effect of over 60% in size
# In short: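 Viability measured as metabolically active cells via CellTiter-Glo luminescence following 48 hours of compound exposure, 11-point dilutions in confirmatory testing. 500-1,000 cells/well plated 5 hours before dosing; controls were DMSO and 2.3 µM bortezomib.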
# [20] = qHTS of pediatric cancer cell lines to identify multiple opportunities for drug repurposing: Confirmatory screen for BT-37 cells (AID 1347117); also: potency is read from the fitted curve at half-maximal effect; nearly all actives have a fitted effect of over 55% in size
# In short: as §3
smiles,measurement,setting,value
c1ccc2c(c1)CCc1ccccc1N2,Potency,[1],inactive
same,Potency,[2],inactive
same,Potency,[3],inactive
same,Potency,[4],inactive
same,Potency,[5],inactive
same,Potency,[6],inactive
same,Potency,[7],inactive
same,Potency,[8],inactive
same,Potency,[9],inactive
Cc1ccccc1C(=O)N1CC/C(=N\OS(=O)(=O)O)c2ccc(Cl)cc21,Potency,[1],inactive
same,Potency,[2],inactive
same,Potency,[3],inactive
same,Potency,[4],inactive
same,Potency,[5],inactive
same,Potency,[6],inactive
same,Potency,[7],inactive
same,Potency,[10],inactive
same,Potency,[8],inactive
same,Potency,[9],inactive
same,Potency,[11],inactive
C=CC[N+]1([C@H]2C[C@H]3[C@@H]4CC[C@H]5C[C@H](OC(C)=O)[C@@H](N6CCCCC6)C[C@]5(C)[C@H]4CC[C@]3(C)[C@H]2OC(=O)CC)CCCCC1,Potency,[1],inactive
same,Potency,[2],inactive
same,Potency,[3],inactive
same,Potency,[4],inactive
same,Potency,[5],inactive
same,Potency,[6],inactive
same,Potency,[12],inactive
same,Potency,[7],inactive
same,Potency,[8],inactive
same,Potency,[9],inactive
same,Potency,[11],inactive
CN1N=C(C(N)=O)CCC1=O,Potency,[1],inactive
same,Potency,[2],inactive
same,Potency,[3],inactive
same,Potency,[4],inactive
same,Potency,[5],inactive
same,Potency,[6],inactive
same,Potency,[7],inactive
same,Potency,[10],inactive
same,Potency,[8],inactive
same,Potency,[9],inactive
same,Potency,[11],inactive
CCCCCCCCCCCC[N+](C)(C)Cc1ccccc1,Potency,[1],4.73 µM (active)
same,Potency,[2],15.4 µM (active)
same,Potency,[3],6.68 µM (active)
same,Potency,[4],inactive
same,Potency,[5],4.37 µM (active)
same,Potency,[6],2.11 µM (active)
same,Potency,[12],1.74 µM (active)
same,Potency,[7],9.44 µM (active)
same,Potency,[9],18.8 µM (active)
same,Potency,[11],21.1 µM (active)
CCCCN(CCCC)C(C(N)=O)c1ccc(OC)cc1 (configuration not stated),Potency,[1],inactive
same,Potency,[2],inactive
same,Potency,[3],inactive
same,Potency,[4],inactive
same,Potency,[5],inactive
same,Potency,[6],inactive
same,Potency,[7],inactive
same,Potency,[10],inactive
same,Potency,[8],inactive
same,Potency,[9],inactive
same,Potency,[11],inactive
CCCCCN(CCCOC)C(=O)C(CCC(=O)O)NC(=O)c1ccc(Cl)c(Cl)c1 (configuration not stated),Potency,[1],inactive
same,Potency,[2],inactive
same,Potency,[3],inactive
same,Potency,[4],inactive
same,Potency,[5],inactive
same,Potency,[6],inactive
same,Potency,[12],inactive
same,Potency,[7],inactive
same,Potency,[8],inactive
same,Potency,[9],inactive
same,Potency,[11],inactive
CC(C)Cc1ccc(C(C)C(=O)OCc2ccccn2)cc1 (configuration not stated),Potency,[1],inactive
same,Potency,[2],inactive
same,Potency,[3],inactive
same,Potency,[4],inactive
same,Potency,[5],inactive
same,Potency,[6],inactive
same,Potency,[7],inactive
same,Potency,[10],inactive
same,Potency,[8],inactive
same,Potency,[9],inactive
same,Potency,[11],inactive
CC(C)(Oc1ccc(Cl)cc1)C(=O)OCCCOC(=O)C(C)(C)Oc1ccc(Cl)cc1,Potency,[1],inactive
same,Potency,[2],inactive
same,Potency,[3],inactive
same,Potency,[4],inactive
same,Potency,[5],inactive
same,Potency,[6],inactive
same,Potency,[7],inactive
same,Potency,[10],inactive
same,Potency,[8],inactive
same,Potency,[9],inactive
same,Potency,[11],inactive
O=C(OCCN1CCOCC1)c1cccnc1Nc1cccc(C(F)(F)F)c1,Potency,[1],inactive
same,Potency,[2],inactive
same,Potency,[3],inactive
same,Potency,[4],inactive
same,Potency,[5],inactive
same,Potency,[6],inactive
same,Potency,[7],inactive
same,Potency,[10],inactive
same,Potency,[8],inactive
same,Potency,[9],inactive
same,Potency,[11],inactive
CCCCCCCCCCCCCCCC[n+]1ccccc1,Potency,[1],15 µM (active)
same,Potency,[2],7.7 µM (active)
same,Potency,[3],inactive
same,Potency,[4],13.3 µM (active)
same,Potency,[5],6.92 µM (active)
same,Potency,[6],7.5 µM (active)
same,Potency,[12],2.46 µM (active)
same,Potency,[7],13.3 µM (active)
same,Potency,[11],11.9 µM (active)
CCOC(=O)Cn1cccc1-c1nc(-c2ccc(OC)cc2)c(-c2ccc(OC)cc2)s1,Potency,[1],inactive
same,Potency,[2],inactive
same,Potency,[3],inactive
same,Potency,[4],inactive
same,Potency,[5],inactive
same,Potency,[6],inactive
same,Potency,[7],inactive
same,Potency,[10],inactive
same,Potency,[8],inactive
same,Potency,[9],inactive
same,Potency,[11],inactive
Cc1cc2nc3ccc(=[N+](C)C)cc-3sc2cc1N,Potency,[1],2.99 µM (active)
same,Potency,[2],10.9 µM (active)
same,Potency,[3],5.96 µM (active)
same,Potency,[4],1.33 µM (active)
same,Potency,[5],15.5 µM (active)
same,Potency,[6],2.99 µM (active)
same,Potency,[12],3.89 µM (active)
same,Potency,[7],4.73 µM (active)
same,Potency,[8],inactive
same,Potency,[11],5.96 µM (active)
CC1CN(c2cc3c(cc2F)c(=O)c(C(=O)O)cn3-c2ccc(F)cc2F)CCN1 (configuration not stated),"activity change, negative = cytotoxic",[1],39.6% [at 4.84 µM]
same,"activity change, negative = cytotoxic",[2],-4.88% [at 6 µM]
same,"activity change, negative = cytotoxic",[3],-5.39% [at 4.84 µM]
same,"activity change, negative = cytotoxic",[4],1.81% [at 4.84 µM]
same,"activity change, negative = cytotoxic",[5],-6.89% [at 6.03 µM]
same,"activity change, negative = cytotoxic",[6],-0.484% [at 4.84 µM]
same,"activity change, negative = cytotoxic",[7],-4.55% [at 4.84 µM]
same,"activity change, negative = cytotoxic",[8],-8.43% [at 4.84 µM]
same,"activity change, negative = cytotoxic",[9],5.93% [at 4.84 µM]
same,"activity change, negative = cytotoxic",[11],11.4% [at 4.84 µM]
Brc1ccccc1-c1ccccc1,Potency,[1],inactive
same,Potency,[2],inactive
same,Potency,[3],inactive
same,Potency,[4],inactive
same,Potency,[5],inactive
same,Potency,[12],inactive
same,Potency,[7],inactive
same,Potency,[10],inactive
same,Potency,[8],inactive
same,Potency,[9],inactive
same,Potency,[11],inactive
CC(=O)OCC[N+](C)(C)C,Potency,[1],inactive
same,Potency,[2],inactive
same,Potency,[3],inactive
same,Potency,[5],inactive
same,Potency,[6],inactive
same,Potency,[12],inactive
same,Potency,[7],inactive
same,Potency,[10],inactive
same,Potency,[8],inactive
same,Potency,[9],inactive
same,Potency,[11],inactive
COc1cc(C(=O)NC2CCCNC2)cc(OC)c1OC (configuration not stated),Potency,[1],inactive
same,Potency,[2],inactive
same,Potency,[3],inactive
same,Potency,[5],inactive
same,Potency,[6],inactive
same,Potency,[12],inactive
same,Potency,[7],inactive
same,Potency,[10],inactive
same,Potency,[8],inactive
same,Potency,[9],inactive
same,Potency,[11],inactive
Nc1nc(=O)n([C@@H]2O[C@H](CO)[C@@H](O)[C@@H]2F)cc1I,Potency,[1],inactive
same,Potency,[2],inactive
same,Potency,[3],inactive
same,Potency,[4],inactive
same,Potency,[7],inactive
same,Potency,[10],inactive
same,Potency,[8],inactive
same,Potency,[9],inactive
same,Potency,[11],inactive
Clc1ccc2c(c1)Nc1ccccc1S2,Potency,[1],inactive
same,Potency,[2],inactive
same,Potency,[3],inactive
same,Potency,[4],inactive
same,Potency,[6],inactive
same,Potency,[7],inactive
same,Potency,[10],inactive
same,Potency,[8],inactive
same,Potency,[11],inactive
Cc1cccc(OCC(O)CNC(C)(C)C)c1C (configuration not stated),Potency,[1],inactive
same,Potency,[2],inactive
same,Potency,[3],inactive
same,Potency,[4],inactive
same,Potency,[5],inactive
same,Potency,[12],inactive
same,Potency,[7],inactive
same,Potency,[10],inactive
same,Potency,[8],inactive
same,Potency,[9],inactive
same,Potency,[11],inactive
CC[C@@]1(O)C(=O)OCc2c1cc1n(c2=O)Cc2c-1nc1ccccc1c2/C=N/OC(C)(C)C,Potency,[1],0.0596 µM (active)
same,Potency,[2],0.194 µM (active)
same,Potency,[3],0.0531 µM (active)
same,Potency,[4],0.0211 µM (active)
same,Potency,[5],0.246 µM (active)
same,Potency,[12],0.0347 µM (active)
same,Potency,[7],0.668 µM (active)
same,Potency,[10],26.6 nM (active)
same,Potency,[8],inactive
same,Potency,[11],0.944 µM (active)
same,Potency,[13],41.4 nM (active)
same,Potency,[14],11.7 nM (active)
same,Potency,[15],5.2 nM (active)
same,Potency,[16],1.04 µM (active)
same,Potency,[17],14.7 nM (active)
same,Potency,[18],5.2 nM (active)
same,Potency,[19],92.8 nM (active)
same,Potency,[20],9.3 nM (active)
